Measurements taken from PubChem BioAssay AID504333 (National Center for Advancing Translational Sciences (NCATS), 2011).
“And” between values parts separate entries of the source, which are not always exact repeats. Equal entries are not always repeated. Hit rate of the full screen: of about 360,000 compounds, about 16,000 (4.4%) were called active. Entries that show only a call come without a potency. Not shown: some 9% with an inconclusive outcome. Calls follow the shape of the dose curve; as a rule, active = well fitted inhibition curve with a large enough effect; inconclusive = small, poorly fitted or top-dose-only effect; inactive = no such curve, though single readings can be large or run the other way. The full list was thinned out, with actives kept by preference. A structure can be active in one record and inactive in another.
Also: nearly all actives have a fitted effect of over 60% in size.
Potency is read from the fitted curve at half-maximal effect.

These compounds were tested against Bromodomain adjacent to zinc finger domain protein 2B (Homo sapiens) (UniProt Q9UIF8) (assay: qHTS Assay for Inhibitors of BAZ2B). Details: AlphaScreen BAZ2B-H3K14Ac peptide displacement; series mostly up to 114 µM.
Sequence of Bromodomain adjacent to zinc finger domain protein 2B (Homo sapiens) (Q9UIF8 whole entry, looked up, the tested form may be a part): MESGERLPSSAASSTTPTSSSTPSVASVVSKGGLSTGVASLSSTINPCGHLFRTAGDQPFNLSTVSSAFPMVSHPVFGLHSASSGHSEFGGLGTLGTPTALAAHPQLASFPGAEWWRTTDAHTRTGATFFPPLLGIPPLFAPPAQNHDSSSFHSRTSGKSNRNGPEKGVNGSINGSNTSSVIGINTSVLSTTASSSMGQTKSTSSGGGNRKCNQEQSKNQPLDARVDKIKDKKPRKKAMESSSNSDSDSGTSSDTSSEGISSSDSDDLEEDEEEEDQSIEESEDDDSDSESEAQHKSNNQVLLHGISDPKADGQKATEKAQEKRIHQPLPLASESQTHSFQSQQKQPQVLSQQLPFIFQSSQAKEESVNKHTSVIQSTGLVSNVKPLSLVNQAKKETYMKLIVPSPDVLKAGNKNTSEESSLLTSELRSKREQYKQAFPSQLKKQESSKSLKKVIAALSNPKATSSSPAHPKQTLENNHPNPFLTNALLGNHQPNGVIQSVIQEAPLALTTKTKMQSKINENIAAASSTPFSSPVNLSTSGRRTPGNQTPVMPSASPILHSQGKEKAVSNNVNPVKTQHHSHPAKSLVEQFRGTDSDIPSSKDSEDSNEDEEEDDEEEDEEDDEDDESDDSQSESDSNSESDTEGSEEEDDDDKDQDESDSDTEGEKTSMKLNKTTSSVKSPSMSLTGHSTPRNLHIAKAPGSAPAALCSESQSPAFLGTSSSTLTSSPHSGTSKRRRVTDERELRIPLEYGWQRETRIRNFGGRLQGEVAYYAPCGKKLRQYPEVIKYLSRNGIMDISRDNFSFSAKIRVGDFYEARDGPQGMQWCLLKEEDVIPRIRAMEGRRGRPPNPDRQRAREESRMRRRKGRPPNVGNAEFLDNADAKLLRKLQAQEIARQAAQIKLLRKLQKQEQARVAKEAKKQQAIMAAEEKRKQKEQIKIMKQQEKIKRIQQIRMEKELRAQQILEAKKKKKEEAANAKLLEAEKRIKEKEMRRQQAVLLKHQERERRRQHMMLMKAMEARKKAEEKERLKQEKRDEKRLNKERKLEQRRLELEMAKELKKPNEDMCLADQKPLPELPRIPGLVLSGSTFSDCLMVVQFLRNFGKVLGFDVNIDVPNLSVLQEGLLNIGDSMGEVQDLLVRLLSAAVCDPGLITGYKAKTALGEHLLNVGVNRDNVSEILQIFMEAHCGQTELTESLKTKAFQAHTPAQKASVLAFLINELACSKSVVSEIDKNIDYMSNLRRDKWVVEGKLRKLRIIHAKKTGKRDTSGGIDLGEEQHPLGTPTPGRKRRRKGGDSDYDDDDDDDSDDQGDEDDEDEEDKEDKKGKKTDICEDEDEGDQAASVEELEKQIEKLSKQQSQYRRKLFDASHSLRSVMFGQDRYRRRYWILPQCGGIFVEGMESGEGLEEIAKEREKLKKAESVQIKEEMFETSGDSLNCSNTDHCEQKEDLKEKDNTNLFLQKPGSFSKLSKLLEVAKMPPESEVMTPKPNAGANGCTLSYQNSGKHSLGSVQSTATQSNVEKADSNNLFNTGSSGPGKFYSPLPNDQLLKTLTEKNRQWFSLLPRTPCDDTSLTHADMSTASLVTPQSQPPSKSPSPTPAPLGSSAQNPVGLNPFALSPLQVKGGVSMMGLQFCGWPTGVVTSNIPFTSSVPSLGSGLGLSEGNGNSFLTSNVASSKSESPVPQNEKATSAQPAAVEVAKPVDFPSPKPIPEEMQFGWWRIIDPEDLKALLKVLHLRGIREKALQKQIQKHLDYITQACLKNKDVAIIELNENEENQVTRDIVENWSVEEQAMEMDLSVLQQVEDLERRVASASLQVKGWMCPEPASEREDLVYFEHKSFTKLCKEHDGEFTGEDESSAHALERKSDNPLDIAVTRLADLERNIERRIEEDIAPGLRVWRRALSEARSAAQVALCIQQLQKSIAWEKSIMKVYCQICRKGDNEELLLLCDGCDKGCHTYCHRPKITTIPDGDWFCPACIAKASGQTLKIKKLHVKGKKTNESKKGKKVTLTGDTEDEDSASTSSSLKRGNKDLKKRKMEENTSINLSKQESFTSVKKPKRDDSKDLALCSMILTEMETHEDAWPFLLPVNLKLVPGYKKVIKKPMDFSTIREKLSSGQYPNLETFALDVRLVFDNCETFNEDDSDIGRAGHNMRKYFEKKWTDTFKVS
Procedure, shortened: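 Inhibition is scored as reduced AlphaScreen emission. The BAZ2B/b-H3(5-23)K14Ac complex (50 nM each) in PBS pH 7.4, 0.01% Tween-20 meets compound (up to 110 uM) for 30 min at RT before bead addition.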
For O=C(CN1CCCCCC1)Nc1ccc(Br)cc1Br, the Potency was “inactive”.
With Cc1ccccc1C(=O)Nc1sc2c(c1C(=O)N1CCC(C)CC1)CCCC2 the Potency was “inactive”.
For Cc1cccc(NC(=O)C2CCCN2S(=O)(=O)c2cccc3nsnc23)c1C (stereo unspecified), the Potency was “inactive”.
For O=C(CNS(=O)(=O)c1cccs1)N1CCN(c2ccccc2Cl)CC1, the Potency was “inactive”.
With CCc1nnc(NC(=O)c2ccc(S(=O)(=O)NC3CCCCC3)cc2)s1 the Potency was “inactive”.
For O=C1C(Cc2ccc(O)cc2)NC(=S)N1Cc1ccccc1 (stereo unspecified), the Potency was “inactive”.
For Cc1ccc(/C=N/NC(=O)C2=NNC(c3ccccc3)(c3ccccc3)C2)c(O)c1, the Potency was “inactive”.
In the case of CC1=C(C(=O)Nc2ccccc2Cl)C(c2cccs2)n2ncnc2N1 (stereo unspecified), the Potency is reported as “inactive”.
With CCC1=NN2C(=N)/C(=C/c3cc(C)n(-c4ccccc4)c3C)C(=O)N=C2S1 the Potency was “inactive”.
For CCCn1c(NCc2ccc(N(CC)CC)cc2)nc2ccccc21, the Potency was 39.8 µM (active).
For Nc1ccc(C(=O)Nc2ccccc2N)cc1, the Potency was “inactive”.
In the case of C/C(CC(=O)Nc1ccc(N(C)C)cc1)=N\NC(=O)c1ccccc1F, the Potency is reported as “inactive”.
In the case of COc1ccc(/C=C2/SC(=O)N(CCCCCC(=O)Nc3ccccc3C(=O)O)C2=S)cc1, the Potency is reported as 56.2 µM (active).
For C#CC(CCN1CCCCC1)(OC)c1ccccc1 (stereo unspecified), the Potency was “inactive”.
In the case of Cc1cn(C)c(CC(=O)NCc2ccc(Cl)cc2)c1C(=O)O, the Potency is reported as “inactive”.
In the case of CC1CC(C)(C)NC(=S)N1CCC(=O)N1CCN(Cc2ccccc2)CC1 (stereo unspecified), the Potency is reported as “inactive”.
For Fc1ccc(Br)cc1/C=N/n1cnnc1, the Potency was “inactive”.
With CCOc1c(CNCc2ccc(C(=O)O)cc2)cccc1OC the Potency was “inactive”.
For CCOc1c(OC)cc(C2C(C#N)=C(N)Oc3n[nH]c(-c4ccncc4)c32)cc1OC (stereo unspecified), the Potency was “inactive”.
For CCOC(=O)c1ccc(NC(=O)c2ncn(-c3ccccc3)n2)cc1, the Potency was “inactive”.
For CSCCC(NC(=O)c1ccco1)C(=O)Nc1cc(C)ccn1 (stereo unspecified), the Potency was “inactive”.
For O=C(CSc1nc2ccccc2nc1Cc1ccccc1)N1CCCCC1, the Potency was “inactive”.
CCCc1nc2ccccc2c(=O)n1/N=C/c1ccc(O)c(O)c1 was tested, and the Potency was 56.2 µM (active).
CCC1(C)CC(=O)c2c(ccc3oc(C(=O)Nc4ccc(C(C)=O)cc4)c(C)c23)O1 (stereo unspecified) was tested, and the Potency was “inactive”.
For Cc1ccc(COC(=O)CN2C(=O)NC3(CCCC3)C2=O)cc1, the Potency was “inactive”.
With Cc1cc(C)cc(OCC(=O)Nc2nc(-c3ccc(F)cc3)ns2)c1 the Potency was “inactive”.
CC(=O)N1CCN(CC(=O)Nc2ccc(SC(F)F)cc2)CC1 was tested, and the Potency was “inactive”.
COc1cc([N+](=O)[O-])ccc1NC(=O)CN1CCCC1 was tested, and the Potency was “inactive”.
In the case of O=C(NCc1ccc(Cl)cc1)NCc1ccc(Cl)cc1, the Potency is reported as “inactive”.
With Cc1onc(C(=O)NN)c1-c1csc(COc2ccccc2)n1 the Potency was “inactive”.
In the case of CCN(Cc1ccccc1)C(=O)c1cn(-c2cccc(OC)c2)c(=O)c2ccccc12, the Potency is reported as “inactive”.
OCc1cnc(SCc2ccc(F)cc2)n1Cc1ccc(F)cc1 was tested, and the Potency was “inactive”.
O=C(c1cncc(Br)c1)N1CCN(c2ccc([N+](=O)[O-])cc2)CC1 was tested, and the Potency was “inactive”.
Cc1ccc(Nc2nc(C)cc(C)c2C(N)=O)cc1 was tested, and the Potency was “inactive”.
For CCOc1ccc(-n2c(O)c(/C=N/c3ccnn3Cc3ccncc3)c3ccccc3c2=O)cc1, the Potency was “inactive”.
With Cc1ccc(-c2nnc(Nc3cccc(Br)c3)c3ccccc23)cc1S(=O)(=O)NCC1CCCO1 (stereo unspecified) the Potency was “inactive”.
COc1ccccc1C(=O)Nc1c(C(=O)N(C)Cc2ccccc2)sc2nc(C)c(Cl)c(C)c12 was tested, and the Potency was “inactive”.
With Cc1cccc(CCNC(=O)c2ccc3c(c2)nc2n3CCC(C)C2)c1 (stereo unspecified) the Potency was “inactive”.
COc1ccc(NC(=O)C(c2ccccc2)N2Cc3ccccc3C2=O)cc1 (stereo unspecified) was tested, and the Potency was “inactive”.
O=C(Nc1ccc(Br)cc1)c1ccc(Br)c(S(=O)(=O)NCc2ccccc2)c1 was tested, and the Potency was “inactive”.
In the case of COc1cc2[nH]c(=O)n(Cc3ccc(C(=O)NCc4ccc(C)cc4)cc3)c(=O)c2cc1OC, the Potency is reported as “inactive”.
In the case of C=CCO/N=C/C1=C(O)C(C(=O)OC)C(C)(C)CC1=O (stereo unspecified), the Potency is reported as 39.8 µM (active).
COc1ccc(OCC(=O)Nc2ccc(N3CCC(C)CC3)cc2)cc1 was tested, and the Potency was “inactive”.
For CN1CCN(CCCCOc2cccc3ccccc23)CC1, the Potency was “inactive”.
In the case of O=C(NCc1ccccc1Cl)C1=Cc2cc(Br)ccc2OC1, the Potency is reported as “inactive”.
For COc1ccc(CCNC(=O)Cc2ccc(C)cc2)cc1OC, the Potency was 79.4 µM (active).
In the case of Cc1ccc(C)c(N2CCN(c3ccc4cc(S(=O)(=O)N5CCC(C)CC5)ccc4n3)CC2)c1, the Potency is reported as “inactive”.
Cc1ccc(C(=O)Nc2ccccc2F)cc1S(=O)(=O)N1CCOCC1 was tested, and the Potency was “inactive”.
With CN=C1C=C/C(=N/N=c2\ccn(O)cc2C)C=C1C the Potency was 35.5 µM (active).
In the case of COc1ccc(-n2c(SCC(=O)Nc3sc4c(c3C#N)CCCC4)nnc2-c2ccc(O)cc2)cc1, the Potency is reported as 79.4 µM (active).
With COc1ccccc1OCc1nc2ccccc2s1 the Potency was “inactive”.
In the case of COc1ccccc1CNC(=O)C(=O)NCC(c1ccco1)S(=O)(=O)c1ccc(F)cc1 (stereo unspecified), the Potency is reported as “inactive”.
COc1ccc(-n2c(SCC(N)=O)nc3c(oc4ccccc43)c2=O)cc1 was tested, and the Potency was “inactive”.
In the case of COc1cc(NS(=O)(=O)c2ccc3c(c2)OCC(C(=O)N2CCCC2)O3)cc(OC)c1 (stereo unspecified), the Potency is reported as “inactive”.
For CCCCN1C(=O)/C(=C2/Sc3ccc(Cl)cc3N2CC)SC1=S, the Potency was “inactive”.
For NS(=O)(=O)c1ccc(NC(=O)COc2ccc(S(=O)(=O)NC3CCCCC3)cc2)cc1, the Potency was “inactive”.
In the case of Cc1ccc(CNC(=O)CCc2c(C)nc3nc(CNC(=O)OC(C)(C)C)nn3c2C)cc1, the Potency is reported as “inactive”.
For COCCCNC(=O)c1ccc(NC(=O)c2nsc3ccccc23)cc1, the Potency was “inactive”.
For CCCC(=O)Nc1ccc(NC(=O)c2sc3ccccc3c2Cl)cc1, the Potency was “inactive”.
In the case of CCN1/C(=C\c2ccc3ccccc3[n+]2CC)Sc2cc(C)ccc21, the Potency is reported as 50.1 µM (active).
CN(Cc1ccccc1)c1ccc(-c2nc(-c3ccccc3)no2)cc1[N+](=O)[O-] was tested, and the Potency was “inactive”.
In the case of Cc1oc2ccc(O)c(CN3CCCCC3)c2c1C(=O)Nc1cccc(C(F)(F)F)c1, the Potency is reported as “inactive”.
With COc1ccc(NC(=O)CSC2=Nc3ccccc3C3=NC(CC(=O)NCc4ccccc4OC)C(=O)N23)cc1Cl (stereo unspecified) the Potency was “inactive”.
With COc1ccc(CCNC(=O)CCCCn2c(=O)c3ccccc3n(Cc3ccccc3)c2=O)cc1OC the Potency was “inactive”.
In the case of Cc1ccc(OCC(=O)Nc2ccc(Cl)c(-c3nc4ccccc4[nH]3)c2)cc1C, the Potency is reported as “inactive”.
In the case of CC(=O)Nc1ccc(NC(=O)CCCc2nc(-c3ccc(C(C)(C)C)cc3)no2)cc1, the Potency is reported as “inactive”.
With CCc1ccccc1NC(=O)c1sc2nc3c(cc2c1N)CN(Cc1ccccc1)CC3 the Potency was “inactive”.
In the case of Cc1cc(N=Nc2ccc3ccccc3c2)ccc1O, the Potency is reported as 28.2 µM (active).
In the case of COc1cccc(C(=O)NC2(C(F)(F)F)C(=O)Nc3c2c(=O)[nH]c(=O)n3-c2ccc(C)cc2)c1 (stereo unspecified), the Potency is reported as “inactive”.
In the case of Cc1ccnc(-n2sc3ccccc3c2=O)n1, the Potency is reported as 25.1 µM (active).
For COc1ccc(-c2cc(NCc3ccc(F)cc3)n3cnnc3n2)cc1, the Potency was “inactive”.
CCOc1ccc(C(=O)Nc2ccc3nc4c(c(Nc5ccccc5OC)c3c2)CCCC4)cc1 was tested, and the Potency was 17.8 µM (active).
With COc1ccc(C(F)(F)F)cc1NC(=O)c1sc2nc(-c3cccs3)ccc2c1N the Potency was “inactive”.
CCOC(=O)c1c(NC(C)=O)c2c3c(sc2n1Cc1c(C)cc(C)cc1C)CCCC3 was tested, and the Potency was “inactive”.
For O=C(CN1C(=O)C2C3C=CC(C3)C2C1=O)Nc1nc(-c2ccccn2)cs1 (stereo unspecified), the Potency was 50.1 µM (active).
For COC(=O)c1ccccc1NC(=O)C(Cc1ccccc1)N1Cc2ccccc2C1=O (stereo unspecified), the Potency was “inactive”.
O=C(NCC(c1ccc(Cl)cc1)N1CCOCC1)c1ccccc1F (stereo unspecified) was tested, and the Potency was “inactive”.
With O=S(=O)(c1ccc(F)cc1)N1CCN(Cc2ccccc2C(F)(F)F)CC1 the Potency was 28.2 µM (active).
In the case of O=C(NCCCn1ccnc1)C(=O)NCC1OCCN1S(=O)(=O)c1cc(F)ccc1F (stereo unspecified), the Potency is reported as 7.94 µM (active).
In the case of Cc1ccc(C2c3[nH]c4ccccc4c3CCN2C(=O)c2cccc(C)c2)cc1 (stereo unspecified), the Potency is reported as “inactive”.
CCCCN1C(=O)/C(=C/C=C2/C=Cc3ccccc3N2CC)SC1=S was tested, and the Potency was “inactive”.
In the case of CC(C)c1ccc2c(c1)c(SC(C)(C)C)c(CC(C)(C)C(=O)O)n2Cc1ccc(Cl)cc1, the Potency is reported as “inactive and 50.1 µM (active)”.
For CCc1ccccc1N(C)C(=O)C1CCCN(c2ncnc3onc(-c4ccc(F)cc4)c23)C1 (stereo unspecified), the Potency was “inactive”.
In the case of COc1ccccc1NC(=O)c1cc(C2CC2)nc2c1c(C)nn2-c1ccc(C)cc1, the Potency is reported as “inactive”.
With CCOc1ccc(CCNC(=O)c2ccc3c(c2)sc2nc(-c4ccc(F)cc4)cn23)cc1OCC the Potency was “inactive”.
In the case of Cc1cccc(N2CCN(C(=O)CCSCc3ccccc3F)CC2)c1C, the Potency is reported as “inactive”.
Cc1ccc(Cl)cc1-n1ncc2c(N3CCC(C(N)=O)CC3)ncnc21 was tested, and the Potency was “inactive”.
Cc1ccc(CNC(=O)c2c(O)nc3c(C)cccn3c2=O)cc1 was tested, and the Potency was “inactive”.
For COc1cc(CN(CC2CCCO2)C(=O)c2ccccc2F)cc(OC)c1OC (stereo unspecified), the Potency was “inactive”.
With COC(=O)c1scc(-c2ccc(C)cc2)c1S(=O)(=O)Nc1cc(Cl)c(OC)cc1OC the Potency was “inactive”.
With CCN1C(=S)N[C@@H](c2cccc(C(F)(F)F)c2)C(C(=O)OC)=C1C the Potency was 50.1 µM (active).
With CC(=O)c1c(C)n(S(=O)(=O)c2ccc(Cl)cc2)c2ccc(NS(=O)(=O)c3ccc(Cl)cc3)cc12 the Potency was “inactive”.
In the case of COc1ccc(CNC(=O)COCc2cc(-c3cccs3)on2)cc1OC, the Potency is reported as “inactive”.
In the case of O=C(NCc1cccnc1)C(=O)Nc1nc(-c2ccccc2)cs1, the Potency is reported as “inactive”.
In the case of Cc1cc(NS(=O)(=O)c2ccc3oc(=O)c4ncn(C)c4c3c2)ccc1Br, the Potency is reported as “inactive”.
With Cc1c(-c2nsc(NC(=O)c3cccc(Cl)c3)n2)nnn1-c1ccccc1C(F)(F)F the Potency was “inactive”.
